From PubChem BioAssay AID2025 (NMMLSC, 2009)
Screen size: about 330,000 compounds; about 980 (0.3%) were called active.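 The calls were made as follows: active = percent response vs DMSO below 50%; inconclusive = fewer than 70 events counted for the yeast strain; inactive = the rest.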 The list comes from a sample in which actives are over-represented; it also holds similar structures and randomly drawn compounds.

Test: RPL19A-GFP expression modulators in yeast, primary screen, cell-based, S. cerevisiae, multiplex flow cytometry, MLPCN (AID 2025);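 also: median channel GFP fluorescence of the barcoded RPL19A-GFP strain; ratio of sample median GFP to plate DMSO average so 100% = DMSO; lower means less RPL19A-GFP as with rapamycin TOR inhibition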
Conditions: S. cerevisiae RPL19A-GFP strain, 3 h, at 10 µM, hits give low values

SMILES	percent response vs DMSO
O=C(Cc1c(F)cccc1Cl)Nc1ccc(-n2cnnn2)cc1	94.7% (inactive)
COc1ccc(CN2CC(C(=O)NCCc3ccc(Cl)cc3)CC2=O)cc1 (stereo unspecified)	32.5% [may fluoresce violet] (active)
CC1(c2ccc3ccccc3c2)NC(=O)NC1=O (stereo unspecified)	105% (inactive)
COc1cccc(N=c2oc3c(C)ncc(CO)c3cc2C(N)=O)c1	95% (inactive)
CCOc1ncccc1C(=O)OCC(=O)N1c2ccccc2CC1C (stereo unspecified)	95.9% (inactive)
O=C(Cn1[nH]c(=O)c2ccccc2c1=O)Nc1cccc(-c2nnc3n2CCCCC3)c1	17.9% [may fluoresce violet] (active)
Cc1cc(NC(=O)CSc2nccn2-c2ccc([N+](=O)[O-])cc2)no1	98.9% (inactive)
COc1ccc(C(=O)NC2CC2)cc1OC1CCN(Cc2ccc(SC)cc2)CC1	101% (inactive)
CC(C)(C)OC(=O)c1c(N)n(CCCN2CCCC2=O)c2nc3ccccc3nc12	90% (inactive)
CC(=O)Nc1ccc(NC(=O)CS(=O)(=O)c2cn(CC(=O)N3CCCCC3)c3ccccc23)cc1	97.7% (inactive)
Cc1ccc(C2SCC(=O)N2c2ccccc2)cc1 (stereo unspecified)	103% (inactive)
Cc1cccc(C(=O)NC(=S)N(C)C2CCCCC2)c1	96.9% (inactive)
O=C(Nc1cc2c3c(c1)CC(=O)N3CCC2)c1ccccc1F	43.6% [may fluoresce violet] (active)
Cc1noc(C)c1S(=O)(=O)NCCc1ccc(S(N)(=O)=O)cc1	95.7% (inactive)
OCc1nc(CO)n(Cc2ccccc2)n1	34.3% [may fluoresce violet] (active)
CC1CCN(C(=O)CN(c2ccc(Oc3ccccc3)cc2)S(C)(=O)=O)CC1	100% (inactive)
COc1ccc(CNC(=O)C2CCN(C(=O)c3ccccc3)CC2)cc1	82.1% (inactive)
CCOc1ccccc1NC(=O)C12CC3CC(C1)CC(c1ccc(C)cc1)(C3)C2	101% (inactive)
O=C(Cc1ccccc1)NNS(=O)(=O)c1ccc([N+](=O)[O-])cc1	97.4% (inactive)

SMILES	percent response vs DMSO
COc1cc(C2C3=C(CCCC3=O)OC3=C2C(=O)CCC3)ccc1OCC(=O)Nc1ccccc1	110% (inactive)
Cc1cccc(NC(=O)c2cccc(C(=O)Nc3cccc(C)c3C)n2)c1C	49.4% [may fluoresce violet] (active)
CCCc1nn2c(=O)cc(CSCC(=O)Nc3cccc(C)c3)nc2s1	98% (inactive)
Nn1c(SCC(=O)Nc2nccs2)nncc1=O	95.5% (inactive)
COc1ccccc1OCCNc1cc(N2CCOCC2)ccc1[N+](=O)[O-]	99.1% (inactive)
COc1c(C)c2c(c(O)c1C/C=C(\C)CCC(=O)O)C(=O)OC2	39.1% [may fluoresce violet] (active)
CCOC(=O)C1CCCCN1Cc1ccc(OC)c(OC)c1OC (stereo unspecified)	94.8% (inactive)
Cc1ccc(OCC(=O)Nc2ccc(N3CCN(C(=O)c4ccco4)CC3)cc2)c(C)c1	41.5% [may fluoresce violet] (active)
O=C1CC(=O)Nc2cc(S(=O)(=O)N3CCN(c4cccc(C(F)(F)F)c4)CC3)ccc2N1	97.6% (inactive)
CCS(=O)(=O)Nc1ccc(C2=NN(C(C)=O)C(c3cccs3)C2)cc1 (stereo unspecified)	102% (inactive)
COc1cccc(NC(=O)NCCN2CCCCC2)c1	96% (inactive)
CC(=O)Nc1ccccc1C(=O)C(=O)Nc1ccc(F)cc1	105% (inactive)
NC(=O)c1nsc(C(=O)N(CCCN2CCOCC2)C(C(=O)NC2CCCCC2)c2ccc(Cl)cc2)c1N (stereo unspecified)	38% [may fluoresce violet] (active)
O=C(c1ccco1)N(Cc1nc2ccccc2c(=O)[nH]1)C1CCCC1	16.5% [may fluoresce violet] (active)
O=C(CCNC(=O)c1ccc(Br)cc1)NCCCc1ccccc1	101% (inactive)
Cc1ccc(C(=O)Nc2c(C#N)c(C)c(C)n2Cc2ccccc2)cc1	43.3% [may fluoresce violet] (active)
O=C(CSc1ccccn1)Nc1nc2c(ccc3ccccc32)s1	106% (inactive)
Cc1ccc(NC(=S)N(CCCN2CCCC2)Cc2cccn2Cc2ccc(Cl)cc2)cc1	99.4% (inactive)
Cc1cc(NC(=O)CCC(=O)N(CC(=O)NC2CCCC2)c2ccc(F)cc2)no1	100% (inactive)

SMILES	percent response vs DMSO
COc1ccc(NC(=O)c2cccc(Cl)c2)c[n+]1[O-]	106% (inactive)
CCC(Oc1ccccc1)C(=O)NCc1cccnc1 (stereo unspecified)	100% (inactive)
C=CCNC(=O)C12CC3CC(C1)CC(C(=O)NCC=C)(C3)C2	98.2% (inactive)
Cc1nc(C)c(C(=O)Nc2cccc(C)c2C)o1	98.6% (inactive)
O=C(COC(=O)CNC(=O)C1CCCCC1)Nc1cccc(F)c1	100% (inactive)
COc1cc(C(C(=O)NC2CCCC2)N(C(=O)c2ccco2)c2ccccc2C(C)=O)cc(OC)c1OC (stereo unspecified)	108% (inactive)
C=CCc1cccc(/C=N/NC(=O)COc2ccc(-n3cnnn3)cc2)c1O	105% (inactive)
Cc1cc(C)cc(N(CC(=O)NC2CCCC2)C(=O)CCC(=O)Nc2nccs2)c1	103% (inactive)
CCOC(=O)C1CCN(C(=O)CN2C(=O)c3cccnc3Oc3ccc(C)cc32)CC1	97.7% (inactive)
Cc1nc2c(ncn2-c2ccccc2)c(=O)n1NC(=O)CN1CCCC1	27.7% [may fluoresce violet] (active)
CCCCCC(O)c1cccc(OCc2ccc3ccccc3n2)c1 (stereo unspecified)	88.3% (inactive)
Cc1c(C)n2c(SCC(=O)NC3CCCC3)nnc2[nH]c1=O	88% (inactive)
CCC(=O)N1c2ccc(S(=O)(=O)CCC(=O)N3CCN(c4ccccc4)CC3)cc2CC1C (stereo unspecified)	105% (inactive)
CCC(c1nnnn1Cc1ccco1)N(CCc1ccccc1)Cc1cc2cccc(C)c2[nH]c1=O (stereo unspecified)	100% (inactive)
COc1ccc(S(=O)(=O)N2CCOC2CNC(=O)C(=O)NCc2ccncc2)cc1C (stereo unspecified)	99.3% (inactive)
CCC(=O)Nc1ccc(C(=O)N2CCN(C(=O)c3ccco3)CC2)cc1	94.2% (inactive)
COc1ccc(CC(NC(C)=O)C(=O)NC2CCN(C(=O)c3ccc(OC)c(OC)c3)CC2)cc1OC (stereo unspecified)	93.8% (inactive)
CN(CCCNC(=O)CN1C(=O)CC(C)(C)S(=O)(=O)c2ccccc21)C1CCCCC1	91.3% (inactive)
